The source of these data is PubChem BioAssay (NCI).

Structures are written as SMILES. Compounds without any hit were thinned out: in the full panel of roughly 83,000, 20% have a hit.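 Each cell line was grown in a 96-well plate and treated with one concentration of compound for 48 hours. Values below 10 were considered active.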 Values without a mark were called inactive. Active and inactive are the calls of the source.

This assay has as its system RPMI-8226 leukemia. In words: NCI-60 one-dose screen, 48 h (100 = growth as untreated, 0 = no growth, -100 = all killed). To be noted: 10 µM unless noted. The procedure:
Growth inhibition of the RPMI-8226 human tumor cell line is measured as a screen for anti-cancer activity. Cells are grown in 96 well plates and exposed to the test compound for 48 hours. Compounds are tested at a single concentration, which is 10^-5 M for most compounds. The reported endpoint is percent growth (GI% or GIPRCNT), where numbers from 0 - 100% represent growth inhibition, and numbers from -100% - 0 represent cell death. For example, a value of 40 represents 60% growth inhibition. A value of 0 means no net growth occurred over the course of the experiment. A value of -40 indicates 40% of cells at the beginning of the experiment died by the end of the experiment. A value of -100 means all cells are dead at the end of the experiment.
NCI-60 Human Tumor Cell Lines Screen was performed using the standard one-dose NCI protocol, which is described in more detail at https://dtp.cancer.gov/discovery_development/nci-60/default.htm.
Compounds with GIPRCNT values below 10 were considered active. Activity score was based on GIPRCNT using the following formula: […]
Score is 0 for GIPRCNT values of 100 or above, 50 for GIPRCNT values of 0, and 100 for GIPRCNT values of -100.
Take `COc1ccc(C2(SCCNCc3cc(N(C)C)ccn3)c3ccccc3C=Cc3ccccc32)cc1`: the growth is -22.8% (active).
For `CCN1C(=O)/C(=N\N=C(/C)c2ccc3c(c2)Nc2ccccc2S3)c2cc(Cl)ccc21`, the growth is 48%.
`CN(C)c1nc(NCCNS(=O)(=O)c2ccc(C(=O)/C=C/c3ccc(C(F)(F)F)cc3)cc2)nc(Nc2ccc(F)cc2)n1`: the growth is 0.159% (active).
Regarding `C#CCOc1ccc(/C=N/Nc2nc(-c3cc4cc(Br)ccc4oc3=O)cs2)cc1OC`, the growth is 68.2%.
For the molecule `COc1cc(/C=C2\C(=N)N=C(SCc3nc4ccccc4[nH]3)NC2=O)ccc1O`, the growth was 85%.
Under `O=C(NN1C(=O)/C(=C/C=C/c2ccc([N+](=O)[O-])o2)SC1=S)c1ccccc1O` stands -4.22% (active); under `O=C(COc1ccc(NC(=O)Nc2ccc(Cl)c(Cl)c2)cc1)N=Nc1c(O)[nH]c2ccc([N+](=O)[O-])cc12`, 55.4%; under `COc1ccc(C2=NN(C(C)=O)C(c3ccc(OCc4ccc(Cl)cc4)c(OC)c3)C2)cc1OC` (stereo not given), 37%.
Regarding `CC(=O)Nc1cccc(Nc2nccc(N[C@@H](C)c3ccccc3)n2)c1`, the growth is 8.53% (active).
As to `COc1ccc(-c2ccnc(SCc3cc4cc(OC)ccc4[nH]c3=O)n2)cc1`, the growth is 9.3% (active).
`CC(=O)NNc1ccc2nnc(-c3ccccc3)n2n1`: the growth is 115%.
The value for `Brc1ccc(N/N=C/c2c[nH]c3ccc(Br)cc23)nc1` was -17.2% (active); that for `N#Cc1c(-c2cccc(Cl)c2Cl)cc(-c2c[nH]c3ccccc23)[nH]c1=O` was 44.4%.
Under `O=C(NN1C(=O)/C(=C/C=C/c2ccc([N+](=O)[O-])o2)SC1=S)c1cccc(O)c1` stands -10.1% (active).
Consider `COc1cc2c(c(OC)c1OC)C(=O)CC(c1cccc(NC(=O)c3cccc(NC(=O)[C@H](C)NC(=O)OC(C)(C)C)c3)c1)O2` (stereo not given in full), for which the growth was 36.5%.
Regarding `Cn1cc(-c2cc3nc(-c4cn(C)c5ncccc45)cc(N)n3n2)c2cc(Cl)ccc21`, the growth was -13.9% (active).
On to `O=c1[nH]n(C(=S)N/N=C/c2ccccc2Cl)c(=O)c2ccccc12`, for which the growth is -1.71% (active).
Consider `CN(C)c1ccnc(NCCCSC(c2ccccc2)(c2ccccc2)c2ccccc2)c1`, for which the growth is -58.9% (active).
Turning to `O=C(/C=C/c1cccc(OCc2ccccc2)c1)c1nc2ccccc2[nH]1`, the growth is -52% (active).
As to `C=C1CC[C@@H]2[C@]3(C)COC(c4cn[nH]c4-c4ccc(Br)cc4)O[C@@H]3CC[C@@]2(C)[C@@H]1C/C=C1/C(=O)OCC1O` (stereo not given in full), the growth is 3.94% (active).
Under `Brc1ccc(-c2n(Cc3ccc4ccccc4c3)c(-c3ccccc3)c(-c3ccccc3)[n+]2Cc2ccc3ccccc3c2)cc1` stands -38% (active); under `CN(C)c1nc(NCCNS(=O)(=O)c2ccc(C3=Nc4c(N)nc(N)nc4NC(c4ccc(C(F)(F)F)cc4)C3)cc2)nc(Nc2ccc(F)cc2)n1` (stereo not given), -13.1% (active).
In the case of `CCCCc1c(Nn2cnnn2)no[n+]1[O-]`, the growth was 45.8%.
`CCOC(=O)C(N=Nc1ccc(S(=O)(=O)N=C(N)N)cc1)C(C)=O` (stereo not given): the growth is 98.5%.
For the molecule `COc1ccc(-c2cc(C(=O)NCc3ccccc3)nn2-c2ccc(S(C)(=O)=O)cc2)cc1OC`, the growth was 86.9%.
As to `O=C(O)c1ccc(-c2ccc(/C=N/NC(=O)c3[nH]c4ccc(Br)cc4c3-c3ccccc3)s2)cc1`, the growth was 12.1%.
`CCOC(=O)C1=C(N)N(c2ccccc2)C2=C(C(=O)CC(C)(C)C2)C1c1cccc(Cl)c1Cl` (stereo not given): the growth is 50.7%.
Consider `Cn1cc(NC(=O)c2cc(NC(=O)c3ccc(/C=C/c4ccccc4)cc3)cn2C)cc1C(=O)NCCCN1CCOCC1`, for which the growth was -47.7% (active).
As to `CC(=O)OCC1OC(OC2C(COC(C)=O)OC(n3cc(COc4ccc5ccc(=O)oc5c4)nn3)C(OC(C)=O)C2OC(C)=O)C(OC(C)=O)C(OC(C)=O)C1OC(C)=O` (stereo not given), the growth is 97.3%.
The value for `CC12CC[C@@H]3[C@]4(C)COC(c5cn[nH]c5-c5cccc(Br)c5)O[C@@H]4CC[C@@]3(C)[C@@H]1CC(C1=CCOC1=O)O2` (stereo not given in full) was 13.2%; that for `CN(C)CCCNC(=O)c1cc(NC(=O)c2cc(NC(=O)c3ccc(C#Cc4ccccc4)cc3)cn2C)cn1C` was -49% (active).
In the case of `O=C(C1=CNC(=S)NC1c1ccc(O)cc1)c1cc2ccccc2oc1=O` (stereo not given), the growth was 88.7%.
The value for `COc1ccc(CCC2c3c(cc4c(c3OC)OCO4)CCN2C)cc1` (stereo not given) was -28.5% (active).
Regarding `Cc1cnc(C(=O)NNc2nc3cc(F)ccc3n3c(C(=O)N4CC5CC(C4)N5)ccc23)cn1`, the growth was 48.1%.
On to `CC12CC[C@@H]3[C@]4(C)COC(c5c(F)cccc5F)O[C@@H]4CC[C@@]3(C)[C@@H]1CC(C1=CCOC1=O)O2` (stereo not given in full), for which the growth was 40.4%.
As to `COc1ccc2[nH]cc(-c3nc(N)nnc3-c3cn(C)c4ncccc34)c2c1`, the growth was 58.2%.
With `CN1CCN(c2ccc(C(=O)/C=C/c3cc(C(F)(F)F)cc(C(F)(F)F)c3)cc2)CC1`, the growth was -19.4% (active).
Under `COc1ccc(-c2nc3cc(C)ccc3n2CC(=O)N=Nc2c(O)[nH]c3ccccc23)cc1` stands 59.3%; under `Cc1ccc(C(SCCNCc2cc(N(C)C)ccn2)(c2ccccc2)c2ccccc2)cc1`, -54.6% (active).
On to `O=C(Cn1nc(-c2ccccc2)ccc1=O)N/N=C/c1ccc(N2CCOCC2)cc1`, for which the growth is 87.8%.
